Shown are actives, neighbours in structure and some others; about 6% of the full set was active somewhere.
D1 potentiator = enhances dopamine response at the human D1 receptor; P21728; HEK293 TREx D1 cells, calcium flux, dopamine EC20 potentiation; potentiation, % at 10 µM; actives 0.036% (n = 360,000); in the data active means potentiation above about 30%
D1 agonist = agonists of human D1 dopamine receptor; HEK293 T-REx D1 cells, calcium flux, agonist mode; activation, % at 2 µM; actives 1% (n = 360,000); in the data active means activation above about 30%
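Agonism was scored from calcium flux recorded over 180 s (1 read/s) after pintool compound addition, following a 10-cycle baseline. Cells were inducible force-coupled HEK293 TREx D1, plated overnight at 30 C and loaded with no-wash calcium dye.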
D3 ag = agonists of human D3 dopamine receptor | actives 0.58% (n = 410,000) | P35462 | max activation, % | D3R DiscoveRx beta-arrestin cells, luminescence, 90 min; in the data active means max activation above about 30%
Target sequence (P35462 whole entry, looked up): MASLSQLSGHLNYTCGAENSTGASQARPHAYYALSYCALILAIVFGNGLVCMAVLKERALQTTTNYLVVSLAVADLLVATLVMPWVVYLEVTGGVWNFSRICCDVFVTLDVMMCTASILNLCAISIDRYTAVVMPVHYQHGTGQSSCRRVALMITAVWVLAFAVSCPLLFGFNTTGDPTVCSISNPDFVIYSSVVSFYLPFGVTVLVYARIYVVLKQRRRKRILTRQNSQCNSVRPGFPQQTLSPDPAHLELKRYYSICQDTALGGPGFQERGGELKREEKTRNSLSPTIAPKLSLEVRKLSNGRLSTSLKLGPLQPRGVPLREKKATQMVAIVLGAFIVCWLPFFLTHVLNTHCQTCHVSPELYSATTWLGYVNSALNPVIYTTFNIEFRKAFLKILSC
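Agonist-mode cell screen: cells plated at 1500/well and incubated overnight at 37 °C, then exposed to library compounds for 90 min at 37 °C. Detection reagent was added for 30–60 min at room temperature, and luminescence was read.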
D1 antagonist = human D1 dopamine receptor antagonism | P21728 | HEK293 TREx D1 cells, calcium flux, dopamine EC80; hits give low values | activity change, negative = inhibition, % at 10 µM | actives 3.2% (n = 360,000) | AID 504652; in the data active means activity change below about -30%
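Compound effects on dopamine-evoked calcium signalling were measured in tetracycline-induced HEK293 Trex D1 cells. Dopamine at EC80 followed a 180 s compound pre-read, and fluorescence was tracked kinetically for 180 s more.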
DRD3 antagonist = D3 dopamine receptor (human) antagonism | P35462 | D3R cells, DiscoveRx beta-arrestin luminescence, antagonist mode; hits give low values | max response, negative = inhibition, % | actives 2.5% (n = 360,000) | AID 652054; in the data active means max response below about -50%; inconclusive means no clear call, values can overlap the other calls
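Cells plated overnight at 1500 cells/well, then exposed to library compounds with dopamine controls for 90 minutes at 37 degrees C. DiscoveRx reagent added for 30–60 minutes at room temperature; luminescence read, quantitative HTS format.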
Numbers stand for hits; - = inactive; ? = inconclusive; . = no result given.

SMILES | D1 potentiator | D1 agonist | D3 ag | D1 antagonist | DRD3 antagonist
Cc1ccc(NC(=S)NNc2ncc(C(F)(F)F)cc2Cl)c(C)c1 | - | - | - | - | -53.5
CCOc1ccc(CCNC(=O)c2cccc(-n3c(C)nc4cccnc43)c2)cc1 | - | - | - | - | .
CC(C)Oc1ccc(CNC(=O)c2ccc3nc(Cc4ccccc4)oc3c2)cc1 | - | 33.3 | - | - | .
CCOC(=O)[C@H]1[C@H]2COc3ccc(Br)cc3[C@@H]2N2C(=O)c3ccc(Cl)cc3NC(=O)[C@@]12C | - | - | - | - | -75
Cc1ccc(S(=O)(=O)N2CCN(C)CC2)cc1-c1nnc2c3ccccc3c(C)nn12 | - | - | - | -33 | -
Cc1ccc(C)c(NC(=O)CSc2nnc(-c3ccncc3)o2)c1 | - | - | - | - | -
O=C(c1cccc(F)c1)N1CCC(c2c[nH]c3ccccc23)(c2c[nH]c3ccccc23)CC1 | - | - | - | - | .
CCc1c(C)nc(N2CCN(c3ccc(F)cc3)CC2)[nH]c1=O | - | - | - | - | -
Cc1ccc(C(=O)N/C(=C/c2cccc([N+](=O)[O-])c2)C(=O)NC(C)C)cc1 | - | - | - | - | -
CC(C(=O)Nc1ncc([N+](=O)[O-])s1)N1C(=O)c2ccccc2S1(=O)=O (configuration not stated) | - | - | - | -35 | -
COC(=O)c1[nH]c2ccccc2c1NC(=O)CN1CCC(C(N)=O)(N2CCCCC2)CC1 | - | - | - | - | -54
COc1cccc(N2CCN(C(=O)c3ccc(CS(=O)Cc4ccccc4Cl)o3)CC2)c1 (configuration not stated) | - | - | - | - | -
O=C(NCCc1ccccc1)c1ccc(CSc2nc3ccncc3n2Cc2ccccc2)cc1 | - | - | - | -31.1 | .
O=c1[nH]c(=S)[nH]c2c1C(c1cccc(C(F)(F)F)c1)OC(CCc1ccccc1)C2 (configuration not stated) | . | . | - | . | -71
O=C(NS(=O)(=O)c1ccc2ccc(S(=O)(=O)NCCSc3ccccc3)cc2c1)c1cccc2ccccc12 | . | . | - | . | -
Cn1nc(C(=O)OCC(=O)NCc2ccc(Cl)cc2Cl)c2ccccc2c1=O | . | . | - | . | -
CCc1noc(C)c1C(=O)NCCN1C(=O)S/C(=C\c2ccccc2F)C1=O | . | . | - | . | -
O=C(/C=C/c1ccc(Cl)cc1Cl)Nc1ccc(CN2CCOCC2)cc1 | - | - | - | -38 | -
O=C(Cc1ccccc1)Nc1sc2c(c1C(=O)Nc1ccc(Br)cc1)CCCC2 | - | - | - | - | .
CCOC(=O)C(=CNc1ccc(Cl)cn1)C(=O)OCC | - | - | - | -40.0 | -
COc1ccc(C(=O)NCC(c2ccc(N(C)C)cc2)N2CCc3ccccc32)cc1OC (configuration not stated) | - | - | - | - | .
CCc1ccccc1NC(=O)c1cc(S(=O)(=O)N2CCc3ccccc32)cn1C | - | - | - | - | -
COc1ccccc1S(=O)(=O)Cc1ccc(C(=O)NCC2CCCO2)o1 (configuration not stated) | - | - | - | -35.8 | -
O=C1CC(c2ccccc2)CC(=O)C1Sc1ccc(Cl)cc1 (configuration not stated) | - | - | - | - | -53
CCN(CC(=O)Nc1sc2c(c1C#N)CCC(C)C2)Cc1nc2ccccc2c(=O)[nH]1 (configuration not stated) | - | - | - | -60.9 | -
SMILES | D1 potentiator | D1 agonist | D3 ag | D1 antagonist | DRD3 antagonist
CCOc1ccc2nc(Nc3nc(CSc4nnnn4-c4ccccc4)cc(=O)[nH]3)nc(C)c2c1 | - | - | - | - | -
O=C(NCCCN1CCOCC1)c1cc(-c2ccc(Cl)c(Cl)c2)on1 | - | - | - | -33 | -
CCOC(=O)c1c(C)cc(O)cc1O | . | . | 38 | . | -
N#Cc1c(-c2ccccc2)[nH]c(=S)[nH]c1=O | - | - | - | - | -60
Cc1ccc(CC(=O)Nc2ccc(F)c([N+](=O)[O-])c2)cc1 | - | - | - | -43 | -
CCOc1ccc(CNC(=O)c2ccc3c(c2)N(CC)CCS3)cc1 | - | - | - | - | -66.8
O=c1c2cnn(-c3ccc(Cl)cc3)c2ncn1Cc1ccc(Cl)cc1Cl | - | - | - | - | .
OCCN(CCO)CC(O)COc1ccc(C23CC4CC(CC(C4)C2)C3)cc1 (configuration not stated) | - | 31.2 | - | - | -
Cc1ccccc1NC(=O)Cn1c(=O)oc2cc(Br)ccc21 | - | - | - | - | .
COC(=O)c1ccc[n+](CC(=O)c2ccc(Br)cc2)c1 | - | - | - | -35 | -
CC[C@]12C(=O)N(C)C[C@H]([C@@H]3C(=O)N(C)C(=O)[C@@H]31)N2C(=O)c1ccc(Cl)cc1 | . | . | - | . | -
